# Experimental data taken from PubChem BioAssay (Tox21).
# A number with no mark means an inactive call. Results filed as inconclusive are left out. A call without a number means that no potency is given here. The source made the active and inactive calls. The call rests on the fitted dose curve; in most records, active means well fitted curve in the direction sought with a large enough effect in the repeat runs; inconclusive means weak or mixed curves; inactive means no such curve, though single readings can be large; an effect the other way counts as inactive or inconclusive.
# Columns and labels:
# [1] = qHTS RealTime-Glo MT Cell Viability Assay in HEK293 cells - 40 hour (AID 1224874); details: RealTime-Glo luminescence; max response: stronger effect = lower value; further: nearly all actives have a fitted effect of over 50% in size; further: potency means the concentration at half of the fitted maximal effect
# Procedure, shortened: (§1)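 Tox21 screen in HEK293 using RealTime-Glo MT chemistry, with cells and reagent co-dispensed. Luminescence proportional to viable cell number was captured at intervals during 40 h compound exposure at 37 C.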
# [2] = A CellTox Green Cytotoxicity Assay to monitor cytotoxicity in HEK293 cells - 24 hour (AID 1224875); further: nearly all actives have a fitted effect of over 45% in size; further: potency means the concentration at half of the fitted maximal effect; on activity change: series mostly up to about 77 µM
# Procedure, shortened: (§2)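 Seeding of HEK293 cells together with cytotoxicity dye preceded a 5 h incubation at 37 C/5% CO2. Test compounds in DMSO were then added and fluorescence monitored across 40 h.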
# [3] = A CellTox Green Cytotoxicity Assay to monitor cytotoxicity in HepG2 cells - 16 hour (AID 1224876); further: nearly all actives have a fitted effect of over 45% in size; further: potency means the concentration at half of the fitted maximal effect
# Procedure, shortened: (§3)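 Nonlytic assay: viable cells exclude the dye, so fluorescence scales with cell death. HepG2 at 600 cells/well, compounds added after 5 h, signal read across 40 h.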
# [4] = qHTS RealTime-Glo MT Cell Viability Assay in HepG2 cells - 32 hour (AID 1224877); further: nearly all actives have a fitted effect of over 55% in size; further: potency means the concentration at half of the fitted maximal effect
# Procedure, shortened: (§4)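 HepG2 cells were seeded at 600 cells/well together with NanoLuc luciferase and a cell-permeant prosubstrate, preincubated 5 h at 37 C/5% CO2, then pin-dosed with compounds in DMSO. Nonlytic luminescence from viable cells was read at each time point.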
# [5] = A CellTox Green Cytotoxicity Assay to monitor cytotoxicity in HepG2 cells - 24 hour (AID 1224878); further: nearly all actives have a fitted effect of over 45% in size; further: potency means the concentration at half of the fitted maximal effect
# Procedure, shortened: as §3
# [6] = A CellTox Green Cytotoxicity Assay to monitor cytotoxicity in HepG2 cells - 40 hour (AID 1224879); further: nearly all actives have a fitted effect of over 40% in size; further: potency means the concentration at half of the fitted maximal effect
# Procedure, shortened: as §3
# [7] = qHTS RealTime-Glo MT Cell Viability Assay in HEK293 cells - 0 hour (AID 1224880); further: top concentration of the series differs between compounds; nearly all actives have a fitted effect of over 45% in size
# Procedure, shortened: as §1
# [8] = A CellTox Green Cytotoxicity Assay to monitor cytotoxicity in HepG2 cells - 0 hour (AID 1224882); further: nearly all actives have a fitted effect of over 35% in size
# Procedure, shortened: as §3
# [9] = A CellTox Green Cytotoxicity Assay to monitor cytotoxicity in HepG2 cells - 32 hour (AID 1224883); further: nearly all actives have a fitted effect of over 50% in size; further: potency means the concentration at half of the fitted maximal effect
# Procedure, shortened: as §3
# [10] = A CellTox Green Cytotoxicity Assay to monitor cytotoxicity in HEK293 cells - 8 hour (AID 1224884); further: nearly all actives have a fitted effect of over 35% in size
# Procedure, shortened: as §2
# [11] = qHTS RealTime-Glo MT Cell Viability Assay in HepG2 cells - 16 hour (AID 1224885); further: nearly all actives have a fitted effect of over 50% in size; further: potency means the concentration at half of the fitted maximal effect
# Procedure, shortened: as §4
# [12] = qHTS RealTime-Glo MT Cell Viability Assay in HEK293 cells - 24 hour (AID 1224886); further: nearly all actives have a fitted effect of over 50% in size; further: potency means the concentration at half of the fitted maximal effect; on activity change, negative = cytotoxicity: top concentration of the series differs between compounds
# Procedure, shortened: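 HEK293 cells were seeded at 600 cells/well together with NanoLuc luciferase and cell-permeant prosubstrate, preincubated 5 h at 37 C/5% CO2, then given compound in DMSO by pintool. Luminescence from viable-cell prosubstrate reduction was read repeatedly over 40 h.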
# [13] = qHTS RealTime-Glo MT Cell Viability Assay in HEK293 cells - 8 hour (AID 1224887); further: nearly all actives have a fitted effect of over 50% in size; further: potency means the concentration at half of the fitted maximal effect; on activity change, negative = cytotoxicity: top concentration of the series differs between compounds
# Procedure, shortened: as §1
# [14] = A CellTox Green Cytotoxicity Assay to monitor cytotoxicity in HEK293 cells - 16 hour (AID 1224888); further: nearly all actives have a fitted effect of over 35% in size; further: potency means the concentration at half of the fitted maximal effect
# Procedure, shortened: as §2
# [15] = qHTS RealTime-Glo MT Cell Viability Assay in HepG2 cells - 0 hour (AID 1224889); further: nearly all actives have a fitted effect of over 50% in size
# Procedure, shortened: as §4
# [16] = A CellTox Green Cytotoxicity Assay to monitor cytotoxicity in HepG2 cells - 8 hour (AID 1224890); further: nearly all actives have a fitted effect of over 45% in size; further: potency means the concentration at half of the fitted maximal effect
# Procedure, shortened: as §3
# [17] = qHTS assay to identify small molecule antagonists of the estrogen receptor alpha (ER-alpha) signaling pathway using the BG1 cell line in the presence of 0.1 nM 17-beta-estradiol - cell viability counter screen (AID 1259241); further: nearly all actives have a fitted effect of over 40% in size
# Procedure, shortened: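 In this screen, hormone-deprived VM7Luc4E2 cells were seeded at 4,000 per well, dosed with compound and 0.1 nM estradiol final, and incubated 22 hr at 37C and 5% CO2; fluorogenic live-cell protease signal reported viability.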
# [18] = qHTS assay to identify small molecule antagonists of the androgen receptor (AR) signaling pathway using the MDA cell line in the presence of 0.5 nM R1881 - cell viability counter screen (AID 1259242); further: nearly all actives have a fitted effect of over 45% in size; further: potency means the concentration at half of the fitted maximal effect
# Procedure, shortened: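 R1881 at 0.5 nM final stimulated MDA-kb2 cells during 16 hr compound treatment at 37C. Cytotoxicity read: CellTiter-Fluor fluorescence after 30 min.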
# [19] = target: Androgen receptor (Homo sapiens) (UniProt P10275); assay: qHTS assay to identify small molecule antagonists of the androgen receptor (AR) signaling pathway using the MDA cell line in the presence of 0.5 nM R1881 (AID 1259243); further: nearly all actives have a fitted effect of over 50% in size; further: potency means the concentration at half of the fitted maximal effect
# Procedure, shortened: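 We exposed MDA-kb2 cells to compounds under 0.5 nM R1881 stimulation for 16 hr at 37C and quantified MMTV-driven luciferase by luminescence.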
# [20] = A CellTox Green Cytotoxicity Assay to monitor cytotoxicity in HEK293 cells - 32 hour (AID 1224881); further: nearly all actives have a fitted effect of over 40% in size; further: potency means the concentration at half of the fitted maximal effect
# Procedure, shortened: as §2
# Androgen receptor (Homo sapiens), sequence (P10275 whole entry, looked up): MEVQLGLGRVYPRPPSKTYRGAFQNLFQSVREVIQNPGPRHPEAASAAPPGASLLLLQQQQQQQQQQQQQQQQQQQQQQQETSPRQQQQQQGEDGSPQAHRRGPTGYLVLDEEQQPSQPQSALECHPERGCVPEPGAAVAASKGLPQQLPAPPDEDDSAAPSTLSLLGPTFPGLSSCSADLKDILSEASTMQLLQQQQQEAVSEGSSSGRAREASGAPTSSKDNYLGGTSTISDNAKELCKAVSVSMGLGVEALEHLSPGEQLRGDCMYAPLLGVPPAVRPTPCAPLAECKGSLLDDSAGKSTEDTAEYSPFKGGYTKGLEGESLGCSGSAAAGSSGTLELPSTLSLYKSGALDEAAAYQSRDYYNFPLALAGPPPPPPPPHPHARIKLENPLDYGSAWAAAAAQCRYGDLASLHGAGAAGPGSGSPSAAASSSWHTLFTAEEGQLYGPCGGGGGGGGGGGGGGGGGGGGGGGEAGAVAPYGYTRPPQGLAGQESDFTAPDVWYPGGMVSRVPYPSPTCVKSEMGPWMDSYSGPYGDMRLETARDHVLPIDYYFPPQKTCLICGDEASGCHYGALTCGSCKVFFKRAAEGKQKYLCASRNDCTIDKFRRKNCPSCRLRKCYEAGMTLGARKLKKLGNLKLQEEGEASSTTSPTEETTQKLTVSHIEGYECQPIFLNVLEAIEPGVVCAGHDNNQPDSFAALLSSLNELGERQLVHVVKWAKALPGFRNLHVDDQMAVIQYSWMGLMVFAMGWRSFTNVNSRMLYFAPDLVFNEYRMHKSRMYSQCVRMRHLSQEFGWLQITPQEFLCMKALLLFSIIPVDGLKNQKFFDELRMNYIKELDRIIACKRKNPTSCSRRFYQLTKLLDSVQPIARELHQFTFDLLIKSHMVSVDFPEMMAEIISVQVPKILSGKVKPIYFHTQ
smiles,measurement,setting,value
Clc1cccc(Cl)n1,max response,[1],3.2%
same,Potency,[2],inactive
same,Potency,[3],inactive
same,Potency,[4],inactive
same,Potency,[5],inactive
same,Potency,[6],inactive
same,Potency,[7],inactive
same,Potency,[8],inactive
same,Potency,[9],inactive
same,Potency,[10],inactive
same,Potency,[11],inactive
same,Potency,[12],inactive
same,Potency,[13],inactive
same,Potency,[14],inactive
same,Potency,[15],inactive
same,Potency,[16],inactive
same,Potency,[17],inactive
same,Potency,[18],inactive
same,Potency,[19],inactive
O=c1cc[nH]cc1,max response,[1],1.32%
same,Potency,[2],inactive
same,Potency,[3],inactive
same,Potency,[4],inactive
same,Potency,[5],inactive
same,Potency,[6],inactive
same,Potency,[7],inactive
same,Potency,[20],inactive
same,Potency,[8],inactive
same,Potency,[10],inactive
same,Potency,[11],inactive
same,Potency,[12],inactive
same,Potency,[13],inactive
same,Potency,[14],inactive
same,Potency,[15],inactive
same,Potency,[16],inactive
same,Potency,[17],inactive
same,Potency,[18],inactive
same,Potency,[19],inactive
C=C(C)CCO,max response,[1],1.14%
same,Potency,[2],inactive
same,Potency,[3],inactive
same,Potency,[4],inactive
same,Potency,[5],inactive
same,Potency,[6],inactive
same,Potency,[7],inactive
same,Potency,[20],inactive
same,Potency,[8],inactive
same,Potency,[10],inactive
same,Potency,[11],inactive
same,Potency,[12],inactive
same,Potency,[13],inactive
same,Potency,[14],inactive
same,Potency,[15],inactive
same,Potency,[17],inactive
same,Potency,[18],inactive
same,Potency,[19],inactive
CO[Si](OC)(c1ccccc1)c1ccccc1,max response,[1],-18.7%
same,Potency,[2],inactive
same,Potency,[3],inactive
same,Potency,[4],inactive
same,Potency,[5],inactive
same,Potency,[6],inactive
same,Potency,[7],inactive
same,Potency,[20],inactive
same,Potency,[8],inactive
same,Potency,[9],inactive
same,Potency,[10],inactive
same,Potency,[12],inactive
same,Potency,[13],inactive
same,Potency,[14],inactive
same,Potency,[15],inactive
same,Potency,[18],inactive
Oc1ccc(Cl)cc1C1CCCC1,max response,[1],-29.3%
same,Potency,[2],54.9 µM (active)
same,Potency,[3],54.9 µM (active)
same,Potency,[4],inactive
same,Potency,[5],54.9 µM (active)
same,Potency,[6],54.9 µM (active)
same,Potency,[7],inactive
same,Potency,[8],inactive
same,Potency,[9],54.9 µM (active)
same,Potency,[11],inactive
same,Potency,[13],27.5 µM (active)
same,Potency,[15],inactive
same,Potency,[16],49 µM (active)
same,Potency,[17],inactive
same,Potency,[18],inactive
CCCCCCCCCCCC(=O)Cl,max response,[1],0.0053%
same,Potency,[2],inactive
same,Potency,[3],inactive
same,Potency,[4],inactive
same,Potency,[5],inactive
same,Potency,[6],inactive
same,Potency,[7],inactive
same,Potency,[8],inactive
same,Potency,[9],inactive
same,Potency,[11],inactive
same,Potency,[12],inactive
same,Potency,[13],inactive
same,Potency,[14],inactive
same,Potency,[15],inactive
same,Potency,[16],inactive
same,Potency,[17],inactive
same,Potency,[18],inactive
Cc1cc(C)c(O)c(C(C)(C)C)c1,max response,[1],-8.82%
same,Potency,[2],24.5 µM (active)
same,Potency,[3],inactive
same,Potency,[4],inactive
same,Potency,[5],inactive
same,Potency,[6],inactive
same,Potency,[7],inactive
same,Potency,[8],inactive
same,Potency,[9],inactive
same,Potency,[10],inactive
same,Potency,[11],inactive
same,Potency,[12],inactive
same,Potency,[13],inactive
same,Potency,[15],inactive
same,Potency,[16],inactive
same,Potency,[17],inactive
same,Potency,[18],inactive
same,Potency,[19],inactive
O=C(O)CN(CCCN(CC(=O)O)CC(=O)O)CC(=O)O,max response,[1],-7.68%
same,activity change,[2],"1.78% [at 15.8 µM, stronger effect = higher value]"
same,cytotoxicity increase,[3],-15.6% [at 15.8 µM]
same,"activity change, negative = cytotoxic",[4],7.15% [at 15.8 µM]
same,cytotoxicity,[5],-12.4% [at 15.8 µM]
same,cytotoxicity increase,[6],-13.1% [at 15.8 µM]
same,"activity change, negative = cytotoxicity",[7],-10.1% [at 15.8 µM]
same,cytotoxicity,[8],-9.07% [at 15.8 µM]
same,cytotoxicity increase,[9],-13.5% [at 15.8 µM]
same,cytotoxicity increase,[10],-4.96% [at 15.8 µM]
same,"activity change, negative = cytotoxic",[11],-11.5% [at 15.8 µM]
same,"activity change, negative = cytotoxicity",[12],-9.03% [at 15.8 µM]
same,"activity change, negative = cytotoxicity",[13],-4.97% [at 15.8 µM]
same,activity change,[14],"0.612% [at 15.8 µM, stronger effect = higher value]"
same,"activity change, negative = cytotoxicity",[15],-28.3% [at 15.8 µM]
same,cytotoxicity increase,[16],-1.45% [at 15.8 µM]
same,"activity change, negative = cytotoxicity",[17],0.536% [at 19 µM]
same,"viability change, negative = cytotoxic",[18],0.128% [at 19 µM]
same,"activity, negative = inhibition",[19],1.14% [at 19 µM]
CN1CCN(c2ccccc2/C=C2\SCCN(c3ccc(Cl)c(Cl)c3)C2=O)CC1,Potency,[1],12.3 µM (active)
same,Potency,[2],49 µM (active)
same,Potency,[3],49 µM (active)
same,Potency,[4],21.9 µM (active)
same,Potency,[5],24.5 µM (active)
same,Potency,[6],19.5 µM (active)
same,Potency,[7],inactive
same,Potency,[20],49 µM (active)
same,Potency,[8],inactive
same,Potency,[11],43.6 µM (active)
same,Potency,[12],12.3 µM (active)
same,Potency,[13],12.3 µM (active)
same,Potency,[14],49 µM (active)
same,Potency,[15],inactive
same,Potency,[17],inactive
same,Potency,[18],48.6 µM (active)
CN1CC[C@H](c2c(O)cc(O)c3c(=O)cc(-c4ccccc4Cl)oc23)[C@H](O)C1,Potency,[1],0.19 µM (active)
same,Potency,[2],inactive
same,Potency,[3],inactive
same,Potency,[4],inactive
same,Potency,[5],0.268 µM (active)
same,Potency,[6],0.239 µM (active)
same,Potency,[7],inactive
same,Potency,[20],inactive
same,Potency,[8],inactive
same,Potency,[10],inactive
same,Potency,[11],inactive
same,Potency,[12],0.151 µM (active)
same,Potency,[13],inactive
same,Potency,[14],inactive
same,Potency,[15],inactive
same,Potency,[16],inactive
same,Potency,[17],inactive
same,Potency,[18],inactive
same,Potency,[19],0.0944 µM (active)
COCCC(=O)OC,max response,[1],1.08%
same,Potency,[2],inactive
same,Potency,[3],inactive
same,Potency,[4],inactive
same,Potency,[5],inactive
same,Potency,[6],inactive
same,Potency,[7],inactive
same,Potency,[8],inactive
same,Potency,[9],inactive
same,Potency,[10],inactive
same,Potency,[11],inactive
same,Potency,[12],inactive
same,Potency,[13],inactive
same,Potency,[14],inactive
same,Potency,[15],inactive
same,Potency,[16],inactive
same,Potency,[17],inactive
same,Potency,[18],inactive
same,Potency,[19],inactive
[Cl][Sc]([Cl])[Cl],max response,[1],-3.01%
same,Potency,[2],inactive
same,Potency,[3],inactive
same,Potency,[4],inactive
same,Potency,[5],inactive
same,Potency,[6],inactive
same,Potency,[7],inactive
same,Potency,[8],inactive
same,Potency,[9],inactive
same,Potency,[10],inactive
same,Potency,[11],inactive
same,Potency,[12],inactive
same,Potency,[13],inactive
same,Potency,[14],inactive
same,Potency,[15],inactive
same,Potency,[16],inactive
same,Potency,[17],inactive
same,Potency,[18],inactive
same,Potency,[19],inactive
